Test results published in PubChem BioAssay.
Values without a mark were called inactive. The list shows a part of the results. Calls of active or inactive are those of the source.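 The calls were made as follows, unless noted: active = mean inhibition above a cutoff equal to the average over all tested compounds plus one standard deviation (cut at about 70% in these data); inactive = the rest.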

How the values were obtained:
[1] = target: Photoreceptor-specific nuclear receptor (Homo sapiens) (UniProt Q9Y5X4); assay: retest of NR2E3-NCOR disrupting agonists – cell-based, luminescence, CHO-S two-hybrid, confirmation (AID 624378;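 active = average inhibition above a cutoff equal to the mean inhibition of all tested compounds plus one SD, cut at about 70% in these data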;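 also: 0% = DMSO in NR2E3 cells and 100% = DMSO in cells lacking NR2E3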); conditions: CHO-S mammalian two-hybrid NR2E3-NCOR, luciferase luminescence; at 3.98 µM; active compounds read high
Sequence of Photoreceptor-specific nuclear receptor (Homo sapiens) (Q9Y5X4 whole entry, looked up, the tested form may be a part): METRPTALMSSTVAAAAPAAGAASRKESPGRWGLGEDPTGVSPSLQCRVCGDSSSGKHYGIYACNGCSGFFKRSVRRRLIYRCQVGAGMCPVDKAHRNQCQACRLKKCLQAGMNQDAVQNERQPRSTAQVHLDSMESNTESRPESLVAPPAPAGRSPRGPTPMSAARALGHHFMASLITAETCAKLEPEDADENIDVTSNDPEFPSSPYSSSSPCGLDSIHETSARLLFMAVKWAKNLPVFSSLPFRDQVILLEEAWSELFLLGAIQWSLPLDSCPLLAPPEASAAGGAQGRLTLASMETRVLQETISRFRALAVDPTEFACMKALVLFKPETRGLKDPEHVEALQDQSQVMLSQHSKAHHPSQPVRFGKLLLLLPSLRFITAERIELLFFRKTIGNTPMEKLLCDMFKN

[2] = nonselective effects on VP16 transactivation – cell-based, luminescence, CHO-S, high throughput, counter-screen for NR2E3 agonist project, confirmation (AID 624379); conditions: CHO-S GAL4-VP16 luciferase reporter, at 3.98 µM, active compounds read high;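 also: 0% = DMSO with VP16-transfected cells and 100% = DMSO with cells lacking VP16; higher means less reporter light so more repression of VP16 activity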
[3] = target: Receptor-interacting serine/threonine-protein kinase 2 (Homo sapiens) (UniProt O43353); assay: inhibitors of RIPK2 association with NOD2 – fluorescence, CHO cells, BLA complementation, triplicate, confirmation (AID 624370;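 active = mean inhibition across replicates above a set limit taken from the earlier primary screen, cut at about 21% in these data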;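 also: 0% = DMSO-only wells and the high end = clavulanate BLA-blocked wells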); conditions: CCF4 FRET, at 4.98 µM, active compounds read high
Sequence of Receptor-interacting serine/threonine-protein kinase 2 (Homo sapiens) (O43353 whole entry, looked up): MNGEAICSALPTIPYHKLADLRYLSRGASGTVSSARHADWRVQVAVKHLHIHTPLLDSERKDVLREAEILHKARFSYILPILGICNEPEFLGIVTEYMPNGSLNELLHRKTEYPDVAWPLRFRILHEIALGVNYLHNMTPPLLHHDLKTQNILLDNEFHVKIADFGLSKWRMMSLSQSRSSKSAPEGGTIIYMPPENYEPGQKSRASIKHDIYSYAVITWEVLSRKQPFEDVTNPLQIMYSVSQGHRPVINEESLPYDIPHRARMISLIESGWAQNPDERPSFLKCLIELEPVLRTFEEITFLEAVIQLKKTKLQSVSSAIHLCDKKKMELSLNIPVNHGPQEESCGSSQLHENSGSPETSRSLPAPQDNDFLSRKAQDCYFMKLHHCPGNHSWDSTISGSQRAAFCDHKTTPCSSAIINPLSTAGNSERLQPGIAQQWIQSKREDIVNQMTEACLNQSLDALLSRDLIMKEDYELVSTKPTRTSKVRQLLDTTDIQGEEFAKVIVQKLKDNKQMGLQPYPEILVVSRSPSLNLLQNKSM

[4] = BLA reporter readout interference – cell-based, CHO-K1 CMV-bla, CCF4 FRET, fluorescence, artefact control for NOD2-RIPK2 interaction inhibitor project, confirmation (AID 624371;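 active = mean inhibition above the low-control mean inhibition plus three low-control SD, cut at about 11% in these data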;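 also: 0% = DMSO only wells and 100% = clavulanate high control wells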); conditions: CCF4 FRET ratio, counterscreen, at 4.98 µM, active compounds read high
[5] = StAR promoter reporter inhibitors, counter-screen for LRH-1 inverse agonist project, cell-based, luminescence, high throughput (AID 651611; in the data active = inhibition above about 28%); conditions: StAR promoter luciferase reporter counterscreen, at 3.6 µM, active compounds read high
[6] = target: Nuclear receptor subfamily 5 group A member 2 (Homo sapiens) (UniProt O00482); assay: NR5A2 activity suppression in reporter cells – cell-based, luminescence, confirmation (AID 651613; in the data active = inhibition above about 42%;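 also: HEK293T cells co-transfected with LRH-1 and StAR promoter luciferase reporter; 0% = vehicle wells and 100% = parental cells lacking receptor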); conditions: cell-based LRH-1 luciferase reporter, inverse agonism; at 3.6 µM; active compounds read high
Sequence of Nuclear receptor subfamily 5 group A member 2 (Homo sapiens) (O00482 whole entry, looked up): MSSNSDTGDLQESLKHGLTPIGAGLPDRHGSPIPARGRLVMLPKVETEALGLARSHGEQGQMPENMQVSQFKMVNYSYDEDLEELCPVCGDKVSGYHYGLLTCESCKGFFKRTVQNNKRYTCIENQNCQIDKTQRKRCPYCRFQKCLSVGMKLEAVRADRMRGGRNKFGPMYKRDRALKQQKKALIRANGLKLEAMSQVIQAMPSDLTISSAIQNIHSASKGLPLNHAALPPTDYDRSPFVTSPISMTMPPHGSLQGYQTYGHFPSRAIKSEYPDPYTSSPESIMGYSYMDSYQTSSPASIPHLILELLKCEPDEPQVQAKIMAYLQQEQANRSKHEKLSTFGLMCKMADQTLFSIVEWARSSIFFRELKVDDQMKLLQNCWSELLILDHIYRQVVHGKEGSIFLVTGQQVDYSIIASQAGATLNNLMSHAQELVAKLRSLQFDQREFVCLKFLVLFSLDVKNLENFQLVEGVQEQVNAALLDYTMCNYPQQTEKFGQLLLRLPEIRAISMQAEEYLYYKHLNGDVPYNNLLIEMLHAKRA

[7] = target: Steroidogenic factor 1 (Homo sapiens) (UniProt Q13285); assay: inverse agonism at SF1 nuclear receptor – cell-based, luminescence, high throughput, counter-screen for LRH-1 inverse agonist project (AID 651614; in the data active = inhibition above about 44%;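 also: cells cotransfected with StAR promoter reporter and SF1 expression vector; 0% = vehicle on cells with receptor and 100% = vehicle on cells lacking receptor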); conditions: cell-based SF1 luciferase reporter, at 3.6 µM, active compounds read high
Sequence of Steroidogenic factor 1 (Homo sapiens) (Q13285 whole entry, looked up, the tested form may be a part): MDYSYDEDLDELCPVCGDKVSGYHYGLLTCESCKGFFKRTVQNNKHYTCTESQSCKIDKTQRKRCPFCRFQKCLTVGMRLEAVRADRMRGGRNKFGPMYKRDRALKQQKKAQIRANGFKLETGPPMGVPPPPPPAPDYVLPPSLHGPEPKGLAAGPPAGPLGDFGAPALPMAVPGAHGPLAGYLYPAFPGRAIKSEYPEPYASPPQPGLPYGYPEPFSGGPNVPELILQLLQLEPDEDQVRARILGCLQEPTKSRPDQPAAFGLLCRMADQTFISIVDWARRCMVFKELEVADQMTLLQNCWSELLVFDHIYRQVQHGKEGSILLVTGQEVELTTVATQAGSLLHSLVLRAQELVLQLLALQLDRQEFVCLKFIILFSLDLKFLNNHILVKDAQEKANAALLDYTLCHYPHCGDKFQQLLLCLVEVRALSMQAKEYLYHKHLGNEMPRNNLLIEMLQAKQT

[8] = compounds suppressing VP16-driven luciferase signal – cell-based, luminescence, high throughput, counter-screen for LRH-1 inverse agonist project (AID 651615; in the data active = inhibition above about 33%); conditions: Gal4-VP16 luciferase reporter cells, at 3.6 µM, active compounds read high
[9] = test system: transactivating tegument protein VP16 (Human herpesvirus 1); assay: compounds suppressing VP16-driven luciferase signal – cell-based, luminescence, single concentration, counter-screen for SRC2 inhibitor project (AID 652007; in the data active = inhibition above about 36%); conditions: cell-based VP16 transactivation luciferase reporter, at 8.9 µM, active compounds read high
[10] = target: Nuclear receptor coactivator 2 (Homo sapiens) (UniProt Q15596); assay: inhibition of GAL4-SRC2 driven luciferase expression – cell-based, luminescence, HEK293, triplicate, confirmation (AID 652008;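 active = mean inhibition above 46.5%, the solvent-only control mean plus 3 SD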;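 also: 0% = DMSO-treated cells and 100% = Gossypol at 36 µM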); conditions: HEK293 GAL4-SRC2 luciferase reporter, at 8.9 µM, active compounds read high
Sequence of Nuclear receptor coactivator 2 (Homo sapiens) (Q15596 whole entry, looked up, the tested form may be a part): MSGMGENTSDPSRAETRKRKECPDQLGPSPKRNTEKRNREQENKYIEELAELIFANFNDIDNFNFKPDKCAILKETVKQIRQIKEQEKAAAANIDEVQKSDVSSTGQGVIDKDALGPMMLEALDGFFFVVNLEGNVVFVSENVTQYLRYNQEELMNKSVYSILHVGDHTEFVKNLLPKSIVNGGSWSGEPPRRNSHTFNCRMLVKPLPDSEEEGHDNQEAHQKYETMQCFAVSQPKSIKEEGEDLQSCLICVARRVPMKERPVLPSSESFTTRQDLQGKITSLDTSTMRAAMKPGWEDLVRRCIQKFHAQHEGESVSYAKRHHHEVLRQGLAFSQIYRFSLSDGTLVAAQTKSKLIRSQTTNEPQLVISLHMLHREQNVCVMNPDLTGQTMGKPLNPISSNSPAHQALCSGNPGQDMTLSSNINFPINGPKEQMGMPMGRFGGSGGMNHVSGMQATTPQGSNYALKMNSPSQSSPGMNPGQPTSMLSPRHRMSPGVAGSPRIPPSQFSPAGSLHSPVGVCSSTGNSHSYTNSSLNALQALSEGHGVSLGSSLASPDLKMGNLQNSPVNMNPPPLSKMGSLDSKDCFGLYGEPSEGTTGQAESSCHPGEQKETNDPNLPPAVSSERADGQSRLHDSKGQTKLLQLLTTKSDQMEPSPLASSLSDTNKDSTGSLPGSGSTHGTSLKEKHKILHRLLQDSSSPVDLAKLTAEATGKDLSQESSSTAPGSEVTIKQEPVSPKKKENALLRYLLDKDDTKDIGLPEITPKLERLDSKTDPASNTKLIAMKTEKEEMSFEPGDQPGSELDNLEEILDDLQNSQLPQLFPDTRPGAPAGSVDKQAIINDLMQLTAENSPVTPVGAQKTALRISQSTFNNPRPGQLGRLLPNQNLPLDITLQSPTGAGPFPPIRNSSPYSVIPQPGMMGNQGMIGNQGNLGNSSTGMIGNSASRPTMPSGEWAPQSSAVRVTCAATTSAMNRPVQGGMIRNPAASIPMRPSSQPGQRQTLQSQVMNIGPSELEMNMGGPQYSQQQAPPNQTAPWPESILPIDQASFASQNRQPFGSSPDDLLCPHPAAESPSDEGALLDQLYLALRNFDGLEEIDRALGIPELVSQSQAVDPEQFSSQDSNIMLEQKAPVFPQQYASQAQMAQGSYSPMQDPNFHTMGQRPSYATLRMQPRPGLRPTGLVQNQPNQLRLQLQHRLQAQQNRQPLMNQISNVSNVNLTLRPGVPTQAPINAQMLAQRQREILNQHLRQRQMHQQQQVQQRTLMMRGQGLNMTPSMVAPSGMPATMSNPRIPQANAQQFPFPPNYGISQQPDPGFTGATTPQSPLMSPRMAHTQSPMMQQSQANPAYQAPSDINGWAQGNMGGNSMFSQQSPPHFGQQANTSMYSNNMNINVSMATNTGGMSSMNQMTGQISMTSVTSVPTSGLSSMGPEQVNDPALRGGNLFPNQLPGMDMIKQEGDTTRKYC

[11] = test system: DAF-12 nuclear receptor (Heterodera glycines), GAL4-LBD fusion; assay: hgDAF-12 GAL4 fusion reporter activation, retest – cell-based, luminescence, HEK293, GAL4-LBD fusion, confirmation (AID 743050;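 active = mean activation over triplicate wells above the hit cutoff derived from the earlier primary screen, cut at about 11% in these data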;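 also: 0% = DMSO low control and 100% = 2 mM sodium butyrate high control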); conditions: HEK293 GAL4-hgDAF12 luciferase reporter, agonist mode; at 6.8 µM; active compounds read high; percent of butyrate response
[12] = target: Oxysterols receptor LXR-beta (Homo sapiens) (UniProt P55055); assay: nonspecific reporter activation via LXR – cell-based, luminescence, HEK293, H. glycines campaign, counter-screen for hgDAF-12 agonist project, confirmation (AID 743051;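 active = mean activation of the triplicate above a set limit carried over from the primary screen, none filed active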); conditions: HEK293 Gal4-LXR luciferase reporter, 24 h; at 6.8 µM; active compounds read high
Sequence of Oxysterols receptor LXR-beta (Homo sapiens) (P55055 whole entry, looked up, the tested form may be a part): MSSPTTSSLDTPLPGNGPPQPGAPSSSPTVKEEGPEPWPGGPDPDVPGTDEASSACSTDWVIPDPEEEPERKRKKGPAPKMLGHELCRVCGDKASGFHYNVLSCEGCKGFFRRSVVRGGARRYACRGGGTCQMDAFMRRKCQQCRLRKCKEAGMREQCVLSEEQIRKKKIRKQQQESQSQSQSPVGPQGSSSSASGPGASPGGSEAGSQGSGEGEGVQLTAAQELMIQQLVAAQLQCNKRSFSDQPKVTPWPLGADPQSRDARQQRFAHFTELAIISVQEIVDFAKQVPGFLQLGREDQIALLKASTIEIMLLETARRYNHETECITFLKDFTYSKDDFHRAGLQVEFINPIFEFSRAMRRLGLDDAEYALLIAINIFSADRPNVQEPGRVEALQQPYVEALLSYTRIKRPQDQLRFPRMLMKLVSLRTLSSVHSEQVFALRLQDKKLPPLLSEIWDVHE

[13] = VP16-driven transactivation reporter suppression – cell-based, luminescence, HEK293, counter-screen for COUP-TFII antagonist project (AID 687007; in the data active = inhibition above about 13%); conditions: HEK293 Gal4-VP16 luciferase reporter, at 8.5 µM, active compounds read high
[14] = target: COUP transcription factor 2 (Homo sapiens) (UniProt P24468); assay: retest of COUP-TFII reporter suppressors – cell-based, luciferase reporter, HEK293, triplicate, confirmation (AID 687008;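 active = mean inhibition over three repeats above a set limit taken from the earlier primary screen, cut at about 38% in these data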;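 also: 100% = cells given the luciferase reporter alone without the COUP-TF2 vector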); conditions: HEK293 NGFI-A luciferase reporter, luminescence; at 8.5 µM; active compounds read high
Sequence of COUP transcription factor 2 (Homo sapiens) (P24468 whole entry, looked up): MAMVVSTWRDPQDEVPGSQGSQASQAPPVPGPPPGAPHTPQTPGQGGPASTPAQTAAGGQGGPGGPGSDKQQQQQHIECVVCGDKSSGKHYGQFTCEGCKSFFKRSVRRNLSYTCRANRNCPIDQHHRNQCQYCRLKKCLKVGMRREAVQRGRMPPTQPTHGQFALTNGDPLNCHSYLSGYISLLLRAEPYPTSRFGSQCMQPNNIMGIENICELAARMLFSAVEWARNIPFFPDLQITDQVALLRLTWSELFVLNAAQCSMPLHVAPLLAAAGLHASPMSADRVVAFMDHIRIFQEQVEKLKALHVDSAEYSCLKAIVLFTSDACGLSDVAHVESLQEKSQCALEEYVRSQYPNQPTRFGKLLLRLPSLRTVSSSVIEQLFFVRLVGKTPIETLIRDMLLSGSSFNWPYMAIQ

COC(=O)c1sccc1NC(=O)CSc1ccccc1NS(=O)(=O)c1cc(Cl)ccc1Cl
inhibition [1]: 84% (active)
inhibition [2]: 74.7% (active)

O=C1/C(=C\c2ccc([N+](=O)[O-])cc2)CS(=O)(=O)C/C1=C/c1ccc([N+](=O)[O-])cc1
inhibition [3]: 91.8% (active)
inhibition [4]: 4.33%
inhibition [1]: 96% (active)
inhibition [2]: 53.2%
inhibition [5]: 2.1%
inhibition [6]: 89.5% (active)
inhibition [7]: 79.7% (active)
inhibition [8]: 70.2% (active)

Cc1cccc2sc(N(CCCN(C)C)C(=O)CCS(=O)(=O)c3ccccc3)nc12
inhibition [3]: 25.4% (active)
inhibition [4]: 7%
inhibition [9]: 12%
inhibition [10]: 32.5%

CCCC1CCC(=NNC(=S)NCCc2ccccc2)CC1 (centres undefined)
inhibition [1]: 3.69%
inhibition [2]: -1.56%

O=C(NC1=CC(=O)c2ccccc2C1=O)c1ccccc1
inhibition [3]: 89% (active)
inhibition [4]: -4.54%
inhibition [1]: 6.41%
inhibition [2]: 17.1%

C[C@H]1CN([C@@H](C)CO)C(=O)c2cc(-c3cccc(F)c3)cnc2O[C@@H]1CN(C)S(C)(=O)=O
inhibition [3]: -4.32%
inhibition [4]: -1.39%

Cc1ccnc(NC(=O)C2CCN(S(=O)(=O)c3c(C)c(C)cc(C)c3C)CC2)c1
inhibition [1]: 83.3% (active)
inhibition [2]: 21.8%
inhibition [5]: 6.87%
inhibition [6]: 36.1%
inhibition [7]: 13.2%
inhibition [8]: 21.5%
activation [11]: 7.81%
activation [12]: 0.16%

C/C(=N\NC(=S)NCc1ccccc1)c1ccc(Cl)cc1
inhibition [1]: -1.78%
inhibition [2]: -14.2%

CCOC(=O)N1CCN(C(=O)C2CCN(c3ncnc4c3sc3cccc(F)c34)CC2)CC1
inhibition [1]: 92% (active)
inhibition [2]: 70.3%
inhibition [13]: -7.67%
inhibition [14]: 27.1%

N#C[C@]1(S(=O)(=O)c2ccccc2)C[C@@H]2ON=C(c3cccc(Br)c3)[C@@H]2C1
inhibition [1]: 88.5% (active)
inhibition [2]: 75.2% (active)
inhibition [13]: 2.59%
inhibition [14]: 14.3%

Cn1nccc1C(=O)NC1CCCc2c1cnn2-c1ccccc1F (centres undefined)
inhibition [1]: 93.7% (active)
inhibition [2]: 86.2% (active)
inhibition [13]: 1.97%
inhibition [14]: 66.8% (active)

Cc1ccc(CS(=O)(=O)c2ncc(Cl)c(C(=O)Nc3nnc(C)s3)n2)cc1
inhibition [1]: 30.6%
inhibition [2]: -7.39%
inhibition [9]: 27.1%
inhibition [10]: 55% (active)

CSc1ncccc1C(=O)Nc1nc2ccc(F)cc2s1
inhibition [1]: 68.5%
inhibition [2]: 25.2%

O=[N+]([O-])c1ccc(NS(=O)(=O)c2ccccc2)c(Cl)c1
inhibition [1]: 77.9% (active)
inhibition [2]: 43.9%

CSc1nsc(SC)c1NC(=O)OC1CCCCC1
inhibition [1]: -5.88%
inhibition [2]: -17.6%

COc1ccc(-n2c(C)cc(C(=O)CSc3nnc(-c4cccs4)o3)c2C)cc1
inhibition [1]: 61.9%
inhibition [2]: 66.9%
inhibition [9]: 20%
inhibition [10]: 33.9%
inhibition [13]: 0.72%
inhibition [14]: 34.1%

COc1ccc(CC(=O)Nc2nc(-c3ccc(F)c(F)c3)cs2)cc1OC
inhibition [1]: 98% (active)
inhibition [2]: 81.8% (active)
inhibition [13]: 2.71%
inhibition [14]: 55.4% (active)

CCCNc1ncnc2sc(C)c(C)c12
inhibition [1]: 27.8%
inhibition [2]: 29.6%

Cc1ccc(S(=O)(=O)N2CCN(c3ncnc4ccccc34)CC2)cc1
inhibition [1]: 94.1% (active)
inhibition [2]: 80.5% (active)

CCCCCc1c(-c2ccc(OC)c(OC)c2)ncn1CCc1ccccc1OC
inhibition [1]: 73.5% (active)
inhibition [2]: 35.4%
inhibition [13]: 4.25%
inhibition [14]: 25.6%

CCOC(=O)N1CCN(C(=O)c2ccc(S(=O)(=O)Nc3cccc(C(F)(F)F)c3)cc2)CC1
inhibition [1]: 65.8%
inhibition [2]: 47.3%

Cc1csc(NC(=S)Nc2cccc(Cl)c2)n1
inhibition [1]: -131%
inhibition [2]: -129%

O=S(=O)(c1cccc(Cn2nnc(-c3ccc(F)cc3)n2)c1)N1CCOCC1
inhibition [1]: 34.9%
inhibition [2]: 39.4%

Cc1[nH]n(-c2cccc(Cl)c2)c(=O)c1-c1ccc(Cl)cc1
inhibition [1]: 97.8% (active)
inhibition [2]: 71.3% (active)

COc1ccc(C(=O)NC2CCCc3c2cnn3-c2cccc(C)c2C)c(OC)n1 (centres undefined)
inhibition [1]: 89.6% (active)
inhibition [2]: 74.1% (active)
inhibition [9]: -6.55%
inhibition [10]: 19.8%
